Assay results taken from PubChem BioAssay (NCI).
Where “and” joins values, the source holds several entries; their conditions need not be identical. Equal entries are not always repeated. Compounds without any hit were thinned out: in the full panel of roughly 83,000, 20% have a hit.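 Negative percent growth values reflect cell death: -40 means 40% of the cells present at the start died, and -100 means all died.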 Calls of active or inactive are those of the source. How the source made its calls: active means growth percent below 10; inactive means the rest.

Columns and labels:
Assay in all cases: NCI-60 one-dose screen, 48 h (100 = growth as untreated, 0 = no growth, -100 = all killed)
A549/ATCC NSCLC = conditions: 10 µM unless noted
786-0 renal = conditions: 10 µM unless noted
DU-145 prostate = conditions: 10 µM unless noted
SF-268 CNS = conditions: 10 µM unless noted
SF-539 CNS = conditions: 10 µM unless noted
UACC-257 melanoma = conditions: 10 µM unless noted
M14 melanoma = conditions: 10 µM unless noted
HCT-15 colon = conditions: 10 µM
HT29 colon = conditions: 10 µM unless noted
PC-3 prostate = conditions: 10 µM unless noted
UACC-62 melanoma = conditions: 10 µM unless noted
SK-MEL-28 melanoma = conditions: 10 µM unless noted
TK-10 renal = conditions: 10 µM unless noted
HL-60(TB) leukemia = conditions: 10 µM unless noted
OVCAR-8 ovarian = conditions: 10 µM unless noted
OVCAR-5 ovarian = conditions: 10 µM unless noted
OVCAR-3 ovarian = conditions: 10 µM unless noted
NCI/ADR-RES ovarian = conditions: 10 µM unless noted
BT-549 breast = conditions: 10 µM
MCF7 breast = conditions: 10 µM unless noted

SMILES | growth (A549/ATCC NSCLC) | growth (786-0 renal) | growth (DU-145 prostate) | growth (SF-268 CNS) | growth (SF-539 CNS) | growth (UACC-257 melanoma) | growth (M14 melanoma) | growth (HCT-15 colon) | growth (HT29 colon) | growth (PC-3 prostate) | growth (UACC-62 melanoma) | growth (SK-MEL-28 melanoma) | growth (TK-10 renal) | growth (HL-60(TB) leukemia) | growth (OVCAR-8 ovarian) | growth (OVCAR-5 ovarian) | growth (OVCAR-3 ovarian) | growth (NCI/ADR-RES ovarian) | growth (BT-549 breast) | growth (MCF7 breast)
CCC[CH2][Sn]1([CH2]CCC)[O]C(=O)c2cccc([N+](=O)[O-])c2C(=O)[O]1 | 42.4% (inactive) | -97.3% (active) | -96.7% (active) | -90.1% (active) | -99.5% (active) | -94.1% (active) | -89.2% (active) | -85.5% (active) | -75% (active) | -67.5% (active) | -88.3% (active) | -93.3% (active) | -95.7% (active) | -48.2% (active) | -93.1% (active) | -95.6% (active) | -99.3% (active) | -54.4% (active) | -99.6% (active) | -99% (active)
CCOc1c(Cl)cc(CNC(C)C(O)c2ccccc2)cc1OC (stereo not drawn) | 29.3% (inactive) | 89.1% (inactive) | 57% (inactive) | 66.8% (inactive) | 82.8% (inactive) | 51.4% (inactive) | 57.4% (inactive) | 47.1% (inactive) | 53.1% (inactive) | 57.2% (inactive) | 63.2% (inactive) | 41.5% (inactive) | 90.5% (inactive) | 20.5% (inactive) | 56.5% (inactive) | 103% (inactive) | 67.4% (inactive) | 50.9% (inactive) | 72.2% (inactive) | 42.9% (inactive)
Cc1nnc([S-])s1.[Au+].c1ccc([PH+](c2ccccc2)c2ccccc2)cc1 | 74.6% (inactive) | -29.7% (active) | 18.6% (inactive) | 7.17% (active) | -22.9% (active) | -12.4% (active) | -2.48% (active) | -76% (active) | 12% (inactive) | 15.4% (inactive) | -31% (active) | -55.7% (active) | – | -15.2% (active) | 15.9% (inactive) | 63.6% (inactive) | -96.3% (active) | 63.4% (inactive) | 33.9% (inactive) | -64.1% (active)
OC1CCCCC1N1CCC(c2ccccc2)CC1 (stereo not drawn) | 106% (inactive) | 93.1% (inactive) | 112% (inactive) | 106% (inactive) | 119% (inactive) | 109% (inactive) | 106% (inactive) | 110% (inactive) | 97.3% (inactive) | 91% (inactive) | 115% (inactive) | 103% (inactive) | 99% (inactive) | 86.2% (inactive) | 103% (inactive) | 107% (inactive) | 106% (inactive) | 99.7% (inactive) | 97.6% (inactive) | 94.1% (inactive)
C[C@]12C[C@H](O)[C@H]3[C@@H](CCC4=CC(=O)CC[C@@]43C)[C@@H]1CC[C@@H]2O | – | 107% (inactive) | 112% (inactive) | 105% (inactive) | 99% (inactive) | – | 98.4% (inactive) | 100% (inactive) | – | 95.3% (inactive) | 98.5% (inactive) | 106% (inactive) | – | 105% (inactive) | 114% (inactive) | 105% (inactive) | 112% (inactive) | 104% (inactive) | 104% (inactive) | 103% (inactive)
COc1ccc(Cc2cc(-c3ccccc3C)n[nH]c2=O)cc1 | – | – | – | – | – | – | – | – | – | – | – | – | – | 92.4% (inactive) | – | – | – | – | – | –
CCOC(=O)C1C(c2ccccc2)C2(C#N)C(=N)OC1(C)C2(C#N)C#N (stereo not drawn) | – | – | – | – | – | – | – | – | – | – | -70.2% [100 µM] (active) and -92.1% [100 µM] (active) | – | -32.2% [100 µM] (active) and -95.8% [100 µM] (active) | – | – | – | – | – | – | -22.3% [100 µM] (active) and -82.1% [100 µM] (active)
CC(=O)OCC1CCCO1 (stereo not drawn) | – | – | – | – | – | – | – | – | – | – | – | – | – | 84.7% (inactive) | – | – | – | – | – | –
O=C1NC(=O)C(CCC(=O)c2cccc3ccccc23)C(=O)N1 | – | – | – | – | – | – | – | – | – | – | 77.1% [100 µM] (inactive) and 44.6% [100 µM] (inactive) | – | 106% [100 µM] (inactive) and 8.08% [100 µM] (active) | – | – | – | – | – | – | 91% [100 µM] (inactive) and 51.9% [100 µM] (inactive)
CCSCC1CC(O)(c2ccccc2)C(c2ccccc2)C(c2ccc(F)cc2)O1 (stereo not drawn) | – | – | – | – | – | – | – | – | – | – | – | – | – | -12.5% (active) | – | – | – | – | – | –
CC(=O)OC1CCC2(C)C(=CCC3C4CC(CN5CC5)C(=O)C4(C)CCC32)C1 (stereo not drawn) | 94.1% (inactive) | 87.9% (inactive) | 80.8% (inactive) | 101% (inactive) | 98.1% (inactive) | 93.3% (inactive) | 93.4% (inactive) | 89.7% (inactive) | 85.2% (inactive) | 88.3% (inactive) | 94.4% (inactive) | 97.9% (inactive) | – | 64.2% (inactive) | 85% (inactive) | 97.7% (inactive) | 112% (inactive) | 101% (inactive) | 96.9% (inactive) | 15.5% (inactive)
